EphB4 antag – antagonists of human EphB4-ephrin-B2 interaction; P54760; inhibition, % at 7 µM; EphB4 LBD / TNYL-RAW-Alexa532 peptide, fluorescence polarization; AID 720; 97,000 compounds, 0.15% hits;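 active = inhibition above the screen-wide mean inhibition plus 3 SD, cut at about 15% in these data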;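 also: 0% = DMSO wells and 100% = excess unlabeled TNYL-RAW peptide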
CYP2C9 act – activators of human CYP2C9; P11712; recombinant CYP2C9, luciferin-H conversion, luminescence; hits give high values; factor 1 = untreated enzyme, 0 = blocked; activation factor at 5 µM; 96,000 compounds, 1.4% hits;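 active = activation factor of 2 or more for CYP2C9 at a 5 µM dose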;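 also: 0 = sulfaphenazole-blocked wells and 1 = vehicle-only wells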
CYP2C19 act – activators of human cytochrome P450 2C19; P33261; recombinant CYP2C19, luciferin-H EGE luminescence; hits give high values; 0 = fully inhibited enzyme, 1 = untreated enzyme; activation factor at 5 µM; AID 1025; 96,000 tested, under 10 active;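 active = activation factor of at least 2 at 5 µM in the primary screen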;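 also: 0 = wells with 2.5 mM tranylcypromine and 1 = vehicle-only wells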
CYP2C19 inh – blocks human cytochrome P450 2C19; AID 778; P33261; inhibition, % at 5 µM; CYP2C19 Supersomes, luciferin-H EGE luminescence, 30 min; 96,000 compounds, 21% hits;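 active = CYP2C19 inhibition above a set limit at 5 µM in the primary screen, cut at about 50% in these data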;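 also: plate controls were negative control wells for no effect and 2.5 mM tranylcypromine positive control for full effect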
CYP2C9 inhib – inhibitors of human CYP2C9 | P11712 | CYP2C9 Supersomes, luciferin-H conversion, luminescence | inhibition, % at 5 µM | 96,000 compounds, 20% hits | AID 777;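 active = blocking of liver enzyme CYP2C9 beyond about 50% at 5 µM, limit read from the data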
Starred values were filed as active, the others as inactive; nt = no result shown. The list is not random: actives were taken first. Their share in the collection is about 27%.

SMILES	EphB4 antag	CYP2C9 act	CYP2C19 act	CYP2C19 inh	CYP2C9 inhib
CCOc1ccc2nc(NC(=O)CSc3nc4c(c(=O)n(C)c(=O)n4C)n3C(C)C)sc2c1	nt	0.9	1	4	7
CCOc1cc(-c2cc(-c3ccccc3)nc(N)c2C#N)ccc1O	0	0.5	0.5	52*	54*
CCC(C)c1ccccc1NC(=O)COC(=O)c1ccc(C)c(NC(=O)c2ccco2)c1 (stereo not drawn)	4	0.6	0.3	75*	44
CCOC(=O)c1nnc(-c2ccccc2)nc1Sc1c(Cl)cccc1Cl	-4	0.4	0.8	23	58*
CC(C)NC(=S)NN(c1ccccc1)c1ccccc1	1	0.5	0.4	62*	51*
CCOc1cc(CN2CCN(C(=O)c3ccco3)CC2)ccc1OC	nt	1.1	1	3	-14
Cc1ccc(S(=O)(=O)NCCc2ccccc2)cc1	8	0.4	0	96*	65*
CCOC(=O)c1ccc(NC(=O)CSc2nc(C)cc(=O)[nH]2)cc1	-1	0.7	0.9	9	30
Cc1cc(C)n(S(=O)(=O)c2ccc(C(C)(C)C)cc2)n1	3	0.6	0.2	76*	36
O=C(CN1C(=O)C2CCCN2c2ncc(Cl)cc21)NCc1ccc2c(c1)OCO2 (stereo not drawn)	-7	0.8	0.6	40	16
CCOc1cc(C2CC(=O)Nc3cc(C)c(C)cc32)ccc1O (stereo not drawn)	4	0.2	0.1	87*	84*
Cc1ccc(C(=O)N(c2ccccn2)C(C)c2ccco2)cc1 (stereo not drawn)	4	0.7	0.2	80*	29
CCCOc1ccc(C(=O)Nc2ccc(N3CCN(C(C)=O)CC3)cc2)cc1	-4	nt	nt	nt	nt
Cc1cnc(C(=O)Nc2ccccc2-c2ccc(C)o2)cn1	3	0.1	1	-4	89*
O=C1CC(=O)N(CCc2ccccc2)C(=O)N1CCc1ccccc1	-9	0.4	1	3	58*
CCOC(=O)c1sc2ncn(/N=C/N(C)C)c(=O)c2c1C	-11	1.1	1.1	-9	-10
O=C(CC1COc2ccccc2O1)NCc1ccccc1 (stereo not drawn)	0	nt	nt	nt	nt
O=C(Cn1cc(C(=O)c2cccs2)c2ccccc21)NCC1CCCO1 (stereo not drawn)	0	0.5	0.3	67*	47
COC(=O)CC1SCCNC1=O (stereo not drawn)	2	1.2	1.2	-18	-18
CCn1cc(C(=O)NC2CCc3ccccc32)c(=O)c2ccc(C)nc21 (stereo not drawn)	-8	1.1	0.8	24	-6
CC(=O)c1c(C)[nH]c(C(=O)CSc2nnc(-c3ccc(Cl)cc3)n2CC2CCCO2)c1C (stereo not drawn)	0	0.9	0.9	9	11
O=C(Nc1ccc(Cl)cc1)NC1CCCCC1	2	1	1	-1	1
CC(C)NC(=O)NC(=O)COc1cccc2c1OC(C)(C)C2	3	0.7	0.1	93*	32
COc1ccccc1OCCNC1CCCC1	5	0.9	1	-1	5
c1ccc(Cc2nc3ccccc3n2Cc2ccccc2)cc1	4	0.1	0.6	36	92*
SMILES	EphB4 antag	CYP2C9 act	CYP2C19 act	CYP2C19 inh	CYP2C9 inhib
O=C(Nc1ccccc1)N1CC=C(c2ccc(F)cc2)CC1	2	0.7	0.4	56*	30
COc1ccc(-c2[nH]ncc2-c2cnn(-c3ccccc3)c2)c(O)c1	-4	0.2	0.3	69*	82*
Cc1cc(C)n(C(C)n2nc(C)cc2C)n1	4	1.1	0.8	17	-8
COc1ccc(NC(=O)Nc2cccc(OC)c2)cc1	-1	nt	nt	nt	nt
CCCc1cc(=O)n2[nH]c(NCc3ccc(Cl)cc3Cl)nc2n1	5	0.5	0.9	6	45
COc1ccc(CN2C(=O)NC3(CCCCCC3)C2=O)cc1F	nt	1.9	0.1	88*	-90
CCN(CC(O)Cn1c2ccccc2c2ccccc21)S(=O)(=O)c1ccc(C)cc1 (stereo not drawn)	7	0.1	0	99*	90*
COc1ccc(Cl)cc1NC(=O)N1CCN(S(C)(=O)=O)CC1	3	1.6	1	-5	-58
O=C(Cc1n[nH]c(=O)[nH]c1=O)N/N=C/c1cccc(O)c1	8	1.2	1	2	-18
CSc1sc(C(=O)O)c2c1C(=O)CCC2	-1	0.8	0.9	8	16
